# Paper PMC7862700, “An all-to-all approach to the identification of sequence-specific readers for epigenetic DNA modifications on cytosine”
# Assays:
# Assay in all cases: DAPPL (digital affinity profiling via proximity ligation, sequencing); 10 mM Tris-HCl pH 7.5, 50 mM NaCl, 1 mM DTT, 4% glycerol, room temperature, 30 min; GST-TFs on glutathione beads, 16-mer random dsDNA library, 0.1% formaldehyde crosslink after washing; high values mean tight binding
# FLI1 = biological target: T1, FLI1 (Homo sapiens, UniProt Q01543 1-452); conditions: protein: recombinant; tags: N-terminal GST; dsDNA, one strand shown
# T1 sequence: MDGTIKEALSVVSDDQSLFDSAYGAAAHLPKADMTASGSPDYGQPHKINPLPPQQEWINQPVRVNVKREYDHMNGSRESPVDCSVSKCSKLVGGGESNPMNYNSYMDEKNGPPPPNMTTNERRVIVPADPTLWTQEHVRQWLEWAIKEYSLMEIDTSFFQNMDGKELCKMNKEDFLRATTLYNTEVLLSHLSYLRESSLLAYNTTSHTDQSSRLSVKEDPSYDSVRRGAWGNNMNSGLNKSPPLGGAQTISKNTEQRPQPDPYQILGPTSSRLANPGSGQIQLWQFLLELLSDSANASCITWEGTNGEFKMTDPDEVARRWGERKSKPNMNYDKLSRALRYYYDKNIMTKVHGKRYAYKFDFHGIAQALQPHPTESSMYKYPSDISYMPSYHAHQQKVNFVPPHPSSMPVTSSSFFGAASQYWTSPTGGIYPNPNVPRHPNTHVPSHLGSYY
# Summary of the method: (§1)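 Binding signal is each hexamer's read frequency for a factor divided by its frequency in the tag-only sample. The factors were GST-fused human transcription factors from yeast, captured on glutathione beads, DNA-barcoded and pooled with that sample. Pools were incubated with 200 nmole of a random double-stranded 16-mer DNA library in Tris/NaCl/DTT/glycerol buffer at room temperature for 30 min, then washed, crosslinked with 0.1% formaldehyde, proximity-ligated with BsaI/T4 ligase (1 h, 37 °C), PCR-amplified and sequenced on an Illumina NextSeq500.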
# ELK1 = biological target: T2, ELK1 (Homo sapiens, UniProt P19419 1-428); conditions: protein: recombinant; tags: N-terminal GST; dsDNA, one strand shown
# T2 sequence: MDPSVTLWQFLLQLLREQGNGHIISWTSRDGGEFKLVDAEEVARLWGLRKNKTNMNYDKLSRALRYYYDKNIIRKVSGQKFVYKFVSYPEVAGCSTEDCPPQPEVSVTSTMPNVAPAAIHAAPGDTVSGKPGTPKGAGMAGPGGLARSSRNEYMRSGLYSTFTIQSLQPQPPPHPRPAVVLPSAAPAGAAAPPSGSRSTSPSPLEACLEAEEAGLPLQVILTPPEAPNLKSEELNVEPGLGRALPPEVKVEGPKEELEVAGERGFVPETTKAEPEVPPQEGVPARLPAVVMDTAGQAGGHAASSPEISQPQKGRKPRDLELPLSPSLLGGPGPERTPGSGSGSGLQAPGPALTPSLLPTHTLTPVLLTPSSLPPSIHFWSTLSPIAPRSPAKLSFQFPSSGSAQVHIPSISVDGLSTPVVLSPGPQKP
# Summary of the method: as §1
# GABPA = biological target: T3, GABPA (Homo sapiens, UniProt Q06546 1-454); conditions: protein: recombinant; tags: N-terminal GST; dsDNA, one strand shown
# T3 sequence: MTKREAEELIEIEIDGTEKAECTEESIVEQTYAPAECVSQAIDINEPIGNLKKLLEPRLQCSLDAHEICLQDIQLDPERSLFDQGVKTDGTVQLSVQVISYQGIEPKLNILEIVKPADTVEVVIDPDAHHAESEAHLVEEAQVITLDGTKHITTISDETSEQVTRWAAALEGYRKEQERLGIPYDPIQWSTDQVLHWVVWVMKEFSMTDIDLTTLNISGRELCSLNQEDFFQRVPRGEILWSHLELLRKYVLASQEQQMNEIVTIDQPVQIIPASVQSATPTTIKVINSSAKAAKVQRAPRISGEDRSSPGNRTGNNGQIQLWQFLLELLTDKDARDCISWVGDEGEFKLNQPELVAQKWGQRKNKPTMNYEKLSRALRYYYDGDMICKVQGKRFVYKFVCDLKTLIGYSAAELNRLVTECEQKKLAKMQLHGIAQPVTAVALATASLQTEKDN
# Summary of the method: as §1
# ERG = biological target: T4, ERG (Homo sapiens, UniProt P11308 1-479); conditions: protein: recombinant; tags: N-terminal GST; dsDNA, one strand shown
# T4 sequence: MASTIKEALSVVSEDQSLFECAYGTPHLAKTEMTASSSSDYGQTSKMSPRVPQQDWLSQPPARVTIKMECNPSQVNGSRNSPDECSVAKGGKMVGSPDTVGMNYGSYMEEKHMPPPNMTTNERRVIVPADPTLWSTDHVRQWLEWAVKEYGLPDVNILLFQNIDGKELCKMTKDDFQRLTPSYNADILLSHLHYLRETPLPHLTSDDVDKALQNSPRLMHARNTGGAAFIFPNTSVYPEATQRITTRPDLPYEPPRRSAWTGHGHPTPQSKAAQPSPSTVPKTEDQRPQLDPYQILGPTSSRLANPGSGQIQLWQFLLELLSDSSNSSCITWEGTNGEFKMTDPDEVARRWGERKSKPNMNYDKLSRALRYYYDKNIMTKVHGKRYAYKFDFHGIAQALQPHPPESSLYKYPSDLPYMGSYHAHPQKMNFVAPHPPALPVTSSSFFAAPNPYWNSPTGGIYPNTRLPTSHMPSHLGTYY
# Summary of the method: as §1
# ELF1 = ELF1 (Homo sapiens, UniProt P32519 1-619); conditions: protein: recombinant; tags: N-terminal GST; dsDNA, one strand shown
# Summary of the method: as §1
# EHF = biological target: T5, EHF (Homo sapiens, UniProt Q9NZC4 1-300); conditions: protein: recombinant; tags: N-terminal GST; dsDNA, one strand shown
# T5 sequence: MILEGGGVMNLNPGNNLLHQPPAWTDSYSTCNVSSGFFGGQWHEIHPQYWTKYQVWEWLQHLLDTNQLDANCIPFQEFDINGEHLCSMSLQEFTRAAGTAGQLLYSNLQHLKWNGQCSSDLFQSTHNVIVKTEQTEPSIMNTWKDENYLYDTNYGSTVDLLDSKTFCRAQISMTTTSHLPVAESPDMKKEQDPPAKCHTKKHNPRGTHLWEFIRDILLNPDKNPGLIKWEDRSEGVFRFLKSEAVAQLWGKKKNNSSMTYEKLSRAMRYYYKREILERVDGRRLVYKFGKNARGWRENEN
# Summary of the method: as §1
# SPI1 = SPI1 (Homo sapiens, UniProt P17947 1-270); conditions: protein: recombinant; tags: N-terminal GST; dsDNA, one strand shown
# Summary of the method: as §1
# SPIB = SPIB (Homo sapiens, UniProt Q01892 1-262); conditions: protein: recombinant; tags: N-terminal GST; dsDNA, one strand shown
# Summary of the method: as §1
# ELK3 = biological target: T6, ELK3 (Homo sapiens, UniProt P41970 1-407); conditions: protein: recombinant; tags: N-terminal GST; dsDNA, one strand shown
# T6 sequence: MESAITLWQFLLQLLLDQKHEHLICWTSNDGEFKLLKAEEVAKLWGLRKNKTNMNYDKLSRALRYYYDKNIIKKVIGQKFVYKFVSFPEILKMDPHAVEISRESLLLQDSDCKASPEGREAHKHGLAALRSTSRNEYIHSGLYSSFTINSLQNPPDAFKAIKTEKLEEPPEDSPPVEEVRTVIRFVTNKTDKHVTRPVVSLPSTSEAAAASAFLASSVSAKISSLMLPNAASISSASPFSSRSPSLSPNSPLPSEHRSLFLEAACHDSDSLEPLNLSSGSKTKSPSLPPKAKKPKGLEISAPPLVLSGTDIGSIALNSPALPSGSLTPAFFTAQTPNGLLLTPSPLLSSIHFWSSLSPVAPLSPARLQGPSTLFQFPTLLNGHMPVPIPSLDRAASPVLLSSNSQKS
# Summary of the method: as §1
# FEV = biological target: T7, FEV (Homo sapiens, UniProt Q99581 1-238); conditions: protein: recombinant; tags: N-terminal GST; dsDNA, one strand shown
# T7 sequence: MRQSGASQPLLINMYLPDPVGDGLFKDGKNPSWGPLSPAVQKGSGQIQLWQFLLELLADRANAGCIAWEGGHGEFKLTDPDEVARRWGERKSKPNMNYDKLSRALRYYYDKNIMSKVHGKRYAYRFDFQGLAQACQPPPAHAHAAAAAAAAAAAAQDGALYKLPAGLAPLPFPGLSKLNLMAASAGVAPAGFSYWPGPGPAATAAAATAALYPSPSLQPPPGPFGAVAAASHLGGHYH
# Summary of the method: as §1
# ETV5 = ETV5 (Homo sapiens, UniProt P41161 1-510); conditions: protein: recombinant; tags: N-terminal GST; dsDNA, one strand shown
# Summary of the method: as §1
# HSF1 = HSF1 (Homo sapiens, UniProt Q00613 1-529); conditions: protein: recombinant; tags: N-terminal GST; chain copies: 3; dsDNA, one strand shown
# Summary of the method: as §1
# SPIC = biological target: T8, SPIC (Homo sapiens, UniProt Q8N5J4 1-248); conditions: protein: recombinant; tags: N-terminal GST; dsDNA, one strand shown
# T8 sequence: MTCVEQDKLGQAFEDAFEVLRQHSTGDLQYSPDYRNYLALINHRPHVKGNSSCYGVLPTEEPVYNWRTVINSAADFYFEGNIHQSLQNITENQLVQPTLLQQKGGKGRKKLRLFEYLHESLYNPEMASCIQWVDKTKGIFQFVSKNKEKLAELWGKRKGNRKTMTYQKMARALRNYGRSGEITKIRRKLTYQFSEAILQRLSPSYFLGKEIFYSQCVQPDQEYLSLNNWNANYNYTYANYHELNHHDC
# Summary of the method: as §1
# ELF4 = ELF4 (Homo sapiens, UniProt Q99607 1-663); conditions: protein: recombinant; tags: N-terminal GST; dsDNA, one strand shown
# Summary of the method: as §1
# ELK4 = biological target: T9, ELK4 (Homo sapiens, UniProt P28324-2 1-405); conditions: protein: recombinant; tags: N-terminal GST; dsDNA, one strand shown
# T9 sequence: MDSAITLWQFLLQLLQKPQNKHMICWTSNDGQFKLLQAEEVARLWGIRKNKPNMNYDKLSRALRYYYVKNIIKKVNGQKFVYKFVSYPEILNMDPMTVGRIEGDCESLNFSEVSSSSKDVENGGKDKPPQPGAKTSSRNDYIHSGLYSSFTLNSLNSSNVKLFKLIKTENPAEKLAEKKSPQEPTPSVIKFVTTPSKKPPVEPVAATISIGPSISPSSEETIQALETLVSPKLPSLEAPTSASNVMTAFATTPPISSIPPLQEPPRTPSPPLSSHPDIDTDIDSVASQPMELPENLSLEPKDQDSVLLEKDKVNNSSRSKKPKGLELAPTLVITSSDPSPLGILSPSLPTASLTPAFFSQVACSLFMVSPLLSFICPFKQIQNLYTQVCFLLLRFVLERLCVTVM
# Summary of the method: as §1
# ETV2 = biological target: T10, ETV2 (Homo sapiens, UniProt O00321 1-342); conditions: protein: recombinant; tags: N-terminal GST; dsDNA, one strand shown
# T10 sequence: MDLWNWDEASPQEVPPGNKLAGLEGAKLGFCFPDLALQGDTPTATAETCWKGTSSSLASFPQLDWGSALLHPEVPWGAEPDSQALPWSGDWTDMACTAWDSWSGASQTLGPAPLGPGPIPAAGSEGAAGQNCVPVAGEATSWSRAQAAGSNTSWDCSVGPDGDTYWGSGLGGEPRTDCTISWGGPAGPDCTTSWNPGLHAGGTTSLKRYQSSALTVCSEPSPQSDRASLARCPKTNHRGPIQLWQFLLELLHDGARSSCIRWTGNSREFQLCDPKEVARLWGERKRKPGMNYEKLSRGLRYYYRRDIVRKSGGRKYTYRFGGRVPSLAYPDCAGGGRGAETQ
# Summary of the method: as §1
# ELF3 = biological target: T11, ELF3 (Homo sapiens, UniProt P78545 1-371); conditions: protein: recombinant; tags: N-terminal GST; dsDNA, one strand shown
# T11 sequence: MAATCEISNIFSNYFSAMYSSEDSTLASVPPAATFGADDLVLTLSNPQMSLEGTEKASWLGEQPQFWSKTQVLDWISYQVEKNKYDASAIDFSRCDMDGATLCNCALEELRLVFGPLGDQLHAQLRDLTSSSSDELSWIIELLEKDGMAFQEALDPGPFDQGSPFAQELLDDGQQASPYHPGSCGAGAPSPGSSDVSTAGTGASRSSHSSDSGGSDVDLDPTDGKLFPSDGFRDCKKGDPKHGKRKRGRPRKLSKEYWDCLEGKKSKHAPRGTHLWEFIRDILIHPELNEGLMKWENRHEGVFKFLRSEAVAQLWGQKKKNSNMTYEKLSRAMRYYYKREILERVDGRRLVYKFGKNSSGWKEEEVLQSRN
# Summary of the method: as §1
# CRX = CRX (Homo sapiens, UniProt O43186 1-299); conditions: protein: recombinant; tags: N-terminal GST; dsDNA, one strand shown
# Summary of the method: as §1
# ETV1 = ETV1 (Homo sapiens, UniProt P50549 1-477); conditions: protein: recombinant; tags: N-terminal GST; dsDNA, one strand shown
# Summary of the method: as §1
# Chain of ETV5 (P41161 whole entry): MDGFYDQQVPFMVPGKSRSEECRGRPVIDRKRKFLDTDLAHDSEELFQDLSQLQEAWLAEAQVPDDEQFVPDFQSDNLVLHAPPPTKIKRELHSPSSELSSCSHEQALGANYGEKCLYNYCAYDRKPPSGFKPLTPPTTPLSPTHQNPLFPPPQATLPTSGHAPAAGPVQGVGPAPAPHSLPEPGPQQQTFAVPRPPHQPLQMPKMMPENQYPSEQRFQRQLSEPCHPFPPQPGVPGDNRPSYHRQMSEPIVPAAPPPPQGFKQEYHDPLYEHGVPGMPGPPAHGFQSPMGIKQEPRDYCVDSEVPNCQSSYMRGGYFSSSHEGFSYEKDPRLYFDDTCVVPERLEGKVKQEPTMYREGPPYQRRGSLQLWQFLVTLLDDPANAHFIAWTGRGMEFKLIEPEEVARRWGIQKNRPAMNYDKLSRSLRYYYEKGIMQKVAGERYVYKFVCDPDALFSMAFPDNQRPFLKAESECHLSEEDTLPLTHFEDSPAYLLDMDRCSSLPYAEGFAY
# Chain of SPIB (Q01892 whole entry): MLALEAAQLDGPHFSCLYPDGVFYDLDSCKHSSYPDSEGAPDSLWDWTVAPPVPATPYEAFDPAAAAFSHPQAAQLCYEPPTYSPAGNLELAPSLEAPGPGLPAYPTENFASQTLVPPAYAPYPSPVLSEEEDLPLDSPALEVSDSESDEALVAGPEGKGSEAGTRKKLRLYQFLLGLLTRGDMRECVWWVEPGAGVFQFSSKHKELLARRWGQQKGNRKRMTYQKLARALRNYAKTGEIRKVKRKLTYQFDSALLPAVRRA
# Chain of ELF4 (Q99607 whole entry): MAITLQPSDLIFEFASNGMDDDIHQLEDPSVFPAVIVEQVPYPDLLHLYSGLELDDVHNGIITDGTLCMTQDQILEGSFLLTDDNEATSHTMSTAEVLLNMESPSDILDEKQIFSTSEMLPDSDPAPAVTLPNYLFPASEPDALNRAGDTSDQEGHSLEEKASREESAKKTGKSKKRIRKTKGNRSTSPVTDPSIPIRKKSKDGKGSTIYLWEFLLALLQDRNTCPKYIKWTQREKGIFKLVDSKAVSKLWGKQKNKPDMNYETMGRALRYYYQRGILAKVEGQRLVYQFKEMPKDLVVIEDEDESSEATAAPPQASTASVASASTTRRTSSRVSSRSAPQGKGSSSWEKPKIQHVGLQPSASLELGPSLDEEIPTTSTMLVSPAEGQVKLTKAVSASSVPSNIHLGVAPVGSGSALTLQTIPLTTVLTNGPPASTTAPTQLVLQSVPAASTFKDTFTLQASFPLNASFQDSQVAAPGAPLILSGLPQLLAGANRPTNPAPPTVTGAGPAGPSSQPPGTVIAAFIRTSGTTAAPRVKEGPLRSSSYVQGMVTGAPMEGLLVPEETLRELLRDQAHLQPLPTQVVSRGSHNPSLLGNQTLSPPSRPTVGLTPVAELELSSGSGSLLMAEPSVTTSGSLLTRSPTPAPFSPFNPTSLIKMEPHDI
# Chain of HSF1 (Q00613 whole entry): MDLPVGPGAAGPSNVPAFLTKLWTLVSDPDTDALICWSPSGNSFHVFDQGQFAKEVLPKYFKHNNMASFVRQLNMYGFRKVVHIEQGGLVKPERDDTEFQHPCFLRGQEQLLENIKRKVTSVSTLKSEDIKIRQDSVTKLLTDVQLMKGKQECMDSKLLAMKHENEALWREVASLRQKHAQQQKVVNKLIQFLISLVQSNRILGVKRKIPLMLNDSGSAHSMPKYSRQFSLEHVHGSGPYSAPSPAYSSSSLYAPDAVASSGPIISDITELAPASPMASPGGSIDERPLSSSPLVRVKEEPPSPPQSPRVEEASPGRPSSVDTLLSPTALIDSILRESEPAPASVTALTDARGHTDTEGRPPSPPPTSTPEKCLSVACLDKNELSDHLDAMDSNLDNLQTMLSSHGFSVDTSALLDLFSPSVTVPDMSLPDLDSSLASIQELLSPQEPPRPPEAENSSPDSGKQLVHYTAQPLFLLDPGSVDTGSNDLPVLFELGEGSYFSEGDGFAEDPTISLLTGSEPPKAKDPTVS
# Chain of CRX (O43186 whole entry): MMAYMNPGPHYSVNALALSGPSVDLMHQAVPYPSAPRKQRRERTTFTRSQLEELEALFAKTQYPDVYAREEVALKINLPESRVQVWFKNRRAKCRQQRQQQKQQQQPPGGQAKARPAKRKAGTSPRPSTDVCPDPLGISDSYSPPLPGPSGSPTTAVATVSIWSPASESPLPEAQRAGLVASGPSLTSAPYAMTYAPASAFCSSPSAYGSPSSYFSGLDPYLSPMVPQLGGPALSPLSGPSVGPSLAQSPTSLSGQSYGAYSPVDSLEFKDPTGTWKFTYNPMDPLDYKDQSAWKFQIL
# Chain of ETV1 (P50549 whole entry): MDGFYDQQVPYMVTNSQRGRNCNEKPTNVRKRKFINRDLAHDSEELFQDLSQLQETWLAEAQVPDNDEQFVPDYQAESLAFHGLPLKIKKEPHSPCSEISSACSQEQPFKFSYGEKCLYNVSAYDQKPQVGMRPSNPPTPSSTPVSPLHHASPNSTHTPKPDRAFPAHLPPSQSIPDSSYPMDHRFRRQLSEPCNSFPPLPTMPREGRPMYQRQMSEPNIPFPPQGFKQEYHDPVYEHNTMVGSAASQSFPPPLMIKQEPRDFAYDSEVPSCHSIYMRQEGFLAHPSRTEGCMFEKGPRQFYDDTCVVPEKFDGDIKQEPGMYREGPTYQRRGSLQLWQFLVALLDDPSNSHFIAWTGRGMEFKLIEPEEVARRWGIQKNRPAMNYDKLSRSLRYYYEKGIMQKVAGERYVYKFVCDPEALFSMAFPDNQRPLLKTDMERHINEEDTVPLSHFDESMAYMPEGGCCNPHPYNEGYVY
# Chain of ELF1 (P32519 whole entry): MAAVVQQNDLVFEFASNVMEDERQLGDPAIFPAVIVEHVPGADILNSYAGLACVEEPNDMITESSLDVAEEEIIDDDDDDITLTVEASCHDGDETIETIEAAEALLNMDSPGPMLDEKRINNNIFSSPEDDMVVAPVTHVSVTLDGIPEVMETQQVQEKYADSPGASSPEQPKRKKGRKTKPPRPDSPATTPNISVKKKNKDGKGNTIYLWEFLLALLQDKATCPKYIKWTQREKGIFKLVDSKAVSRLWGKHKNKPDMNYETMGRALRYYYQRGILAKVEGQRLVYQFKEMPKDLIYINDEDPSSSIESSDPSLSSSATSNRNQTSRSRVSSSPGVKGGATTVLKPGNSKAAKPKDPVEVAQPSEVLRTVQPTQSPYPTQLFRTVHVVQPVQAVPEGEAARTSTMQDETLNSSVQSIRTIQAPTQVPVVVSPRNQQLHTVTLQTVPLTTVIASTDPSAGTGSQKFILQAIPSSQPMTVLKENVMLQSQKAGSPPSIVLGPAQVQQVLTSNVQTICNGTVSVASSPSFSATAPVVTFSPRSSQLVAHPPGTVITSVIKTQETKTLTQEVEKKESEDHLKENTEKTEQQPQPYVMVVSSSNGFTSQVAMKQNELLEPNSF
sequence,measurement,setting,value
TTTATT,binding signal,FLI1,"1.36 fold enrichment (6-mer frequency, TF over GST control)"
same,binding signal,ELK1,"1.25 fold enrichment (6-mer frequency, TF over GST control)"
same,binding signal,GABPA,"1.24 fold enrichment (6-mer frequency, TF over GST control)"
same,binding signal,ERG,"1.26 fold enrichment (6-mer frequency, TF over GST control)"
same,binding signal,ELF1,"1.19 fold enrichment (6-mer frequency, TF over GST control)"
same,binding signal,EHF,"1.31 fold enrichment (6-mer frequency, TF over GST control)"
same,binding signal,SPI1,"1.25 fold enrichment (6-mer frequency, TF over GST control)"
same,binding signal,SPIB,"1.32 fold enrichment (6-mer frequency, TF over GST control)"
same,binding signal,ELK3,"1.31 fold enrichment (6-mer frequency, TF over GST control)"
same,binding signal,FEV,"1.29 fold enrichment (6-mer frequency, TF over GST control)"
same,binding signal,ETV5,"1.29 fold enrichment (6-mer frequency, TF over GST control)"
same,binding signal,HSF1,"1.46 fold enrichment (6-mer frequency, TF over GST control)"
same,binding signal,SPIC,"1.25 fold enrichment (6-mer frequency, TF over GST control)"
same,binding signal,ELF4,"1.3 fold enrichment (6-mer frequency, TF over GST control)"
same,binding signal,ELK4,"1.27 fold enrichment (6-mer frequency, TF over GST control)"
same,binding signal,ETV2,"1.29 fold enrichment (6-mer frequency, TF over GST control)"
same,binding signal,ELF3,"1.29 fold enrichment (6-mer frequency, TF over GST control)"
same,binding signal,CRX,"1.93 fold enrichment (6-mer frequency, TF over GST control)"
same,binding signal,ETV1,"1.27 fold enrichment (6-mer frequency, TF over GST control)"
